Source: PubChem BioAssay (EPA / NIEHS)
Inconclusive results are not listed. The source made the active and inactive calls. How the source made its calls: active means hit-call score of the fitted dose curve at least 0.9, where 1 is the maximum; inconclusive means response in the unintended direction; inactive means score below 0.9.

What follows are compounds tested against human Thyroid Receptor Alpha (TRa), THRA (gene 7067) (UniProt P10827) (assay: NVS_NR_hTRa_Antagonist: NovaScreen (NVS) Nuclear Receptor Binding Assay for human Thyroid Receptor Alpha Antagonism (TRa) (AID 2283362);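 further: activity is loss of signal relative to DMSO baseline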).
Method in brief: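 Cell-free binding assay on extracted receptor protein, read 1 h after chemical dosing by AlphaLISA chemiluminescence; loss of signal relative to DMSO baseline marks antagonism. Primary screen ran in duplicate at 25 uM, with concentration series for actives.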

Chain of human Thyroid Receptor Alpha (TRa), THRA (gene 7067) (P10827 whole entry, looked up): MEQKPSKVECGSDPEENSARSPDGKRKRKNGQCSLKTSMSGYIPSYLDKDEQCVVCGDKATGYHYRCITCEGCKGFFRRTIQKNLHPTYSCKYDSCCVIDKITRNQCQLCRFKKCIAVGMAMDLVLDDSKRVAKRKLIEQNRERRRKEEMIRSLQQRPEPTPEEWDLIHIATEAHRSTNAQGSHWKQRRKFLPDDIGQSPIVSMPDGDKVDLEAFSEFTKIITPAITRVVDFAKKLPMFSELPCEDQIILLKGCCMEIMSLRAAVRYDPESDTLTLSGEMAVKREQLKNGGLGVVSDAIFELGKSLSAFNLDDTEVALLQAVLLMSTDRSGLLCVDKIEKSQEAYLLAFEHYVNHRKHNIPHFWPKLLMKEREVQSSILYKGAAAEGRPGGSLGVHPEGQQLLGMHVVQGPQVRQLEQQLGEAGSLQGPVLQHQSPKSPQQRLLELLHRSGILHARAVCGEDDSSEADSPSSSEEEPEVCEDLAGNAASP

| Compound | outcome |
| --- | --- |
| CC(C)CCCCCCOC(=O)C1CCCCC1C(=O)OCCCCCCC(C)C (stereo not given) | inactive |
| c1ccc(C(O[C@@H]2CCCN(CCc3ccc4c(c3)OCO4)C2)c2ccccc2)cc1 | inactive |
| CCCCC(CC)C(=O)OCCOCCOCCOC(=O)C(CC)CCCC (stereo not given) | inactive |

The compounds below were run against Nuclear receptor subfamily 1 group I member 2 (Homo sapiens) (UniProt O75469) (assay: NVS_NR_hPXR: NovaScreen (NVS) Nuclear Receptor Binding Assay for human Pregnane X Receptor (PXR) (AID 2283365);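 further: a drop in FRET signal versus DMSO baseline means the compound binds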).
Method in brief: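 Cell-free binding assay with extracted human PXR protein, read by TR-FRET 2 h after dosing; loss of signal relative to DMSO baseline indicates binding. Primary screen at 25 uM in duplicate, actives retested in concentration series.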

Chain of Nuclear receptor subfamily 1 group I member 2 (Homo sapiens) (O75469 whole entry, looked up): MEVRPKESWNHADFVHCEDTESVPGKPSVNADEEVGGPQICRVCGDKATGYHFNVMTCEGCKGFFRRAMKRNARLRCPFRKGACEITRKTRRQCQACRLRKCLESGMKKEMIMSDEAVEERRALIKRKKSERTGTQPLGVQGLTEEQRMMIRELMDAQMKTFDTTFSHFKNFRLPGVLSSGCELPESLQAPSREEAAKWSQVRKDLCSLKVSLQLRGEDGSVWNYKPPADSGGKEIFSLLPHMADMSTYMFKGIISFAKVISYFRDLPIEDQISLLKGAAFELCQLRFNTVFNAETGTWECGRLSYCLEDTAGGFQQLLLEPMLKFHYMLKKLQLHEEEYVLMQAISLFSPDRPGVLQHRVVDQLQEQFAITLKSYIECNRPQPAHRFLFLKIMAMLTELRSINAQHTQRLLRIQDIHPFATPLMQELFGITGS

| Compound | outcome | AC50 |
| --- | --- | --- |
| Cc1nc(-c2ccccn2)ncc1C(=O)Nn1cc(C)c2cc(F)ccc21 | inactive | – |
| CCN(CC)C(=S)SSC(=S)N(CC)CC | – | 0.7 µM (active) |
| CCCCCCCCCCCCCCCCOS(=O)(=O)O | – | 12.5 µM (active) |
| OCCOCCOCCO | – | 0.108 µM (active) |

Each compound was assayed against guinea pig Sigma Receptor, Non-selective Binding, SIGMAR1 (gene 100135589) (UniProt Q60492) (assay: NVS_OR_gSIGMA_NonSelective: NovaScreen (NVS) Nuclear Receptor Binding Assay for guinea pig Sigma Receptor, Non-selective Binding (AID 2283367)).
Method in brief: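 Test chemicals were screened in duplicate at 25 uM, then in concentration series if active, against radioligand binding to guinea pig brain membranes; filtration and scintillation counting at 1 h measured remaining bound ligand.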

Chain of guinea pig Sigma Receptor, Non-selective Binding, SIGMAR1 (gene 100135589) (Q60492 whole entry, looked up): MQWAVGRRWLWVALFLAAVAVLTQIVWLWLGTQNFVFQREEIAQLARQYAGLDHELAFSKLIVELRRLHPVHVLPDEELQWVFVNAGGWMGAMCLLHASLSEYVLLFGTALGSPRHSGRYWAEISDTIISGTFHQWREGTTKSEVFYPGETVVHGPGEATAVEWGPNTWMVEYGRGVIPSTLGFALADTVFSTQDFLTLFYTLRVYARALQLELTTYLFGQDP

| Compound | AC50 | outcome |
| --- | --- | --- |
| CCN(CC)C(=S)SSC(=S)N(CC)CC | 25 µM (active) | – |
| Cc1ncc([C@@H](CCCCCCc2ccc3c(n2)NCCC3)CC(=O)O)cn1 | 14.5 µM (active) | – |
| c1ccc(C(O[C@@H]2CCCN(CCc3ccc4c(c3)OCO4)C2)c2ccccc2)cc1 | 2.6 µM (active) | – |
| CCCCC(CC)C(=O)OCCOCCOCCOC(=O)C(CC)CCCC (stereo not given) | – | inactive |
| CCn1nc(C)c2c1C(=O)NCC(c1ccc(O)cc1)=N2 | – | inactive |

The compounds below were run on guinea pig Dopamine Transporter (DAT), gene 100714898 (assay: NVS_TR_gDAT: NovaScreen (NVS) Transporter Assay for guinea pig Dopamine Transporter (DAT) (AID 2283369);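 further: active compounds lower bound radioligand signal relative to DMSO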).
Method in brief: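 Guinea pig striatal membranes; radioligand displacement measured by filter-based scintillation counting 2 h after dosing. Initial duplicate screen at 25 uM, then concentration-response up to 50 uM for hits; loss of signal versus DMSO baseline.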

| Compound | outcome | AC50 |
| --- | --- | --- |
| CCN(CC)C(=S)SSC(=S)N(CC)CC | inactive | – |
| COc1cc(C(C)C)c2c(c1)S(=O)(=O)N(COc1cc(=O)n3cccc(OCCN4CCCCC4)c3n1)C2=O | – | 4.1 µM (active) |
| c1ccc(C(O[C@@H]2CCCN(CCc3ccc4c(c3)OCO4)C2)c2ccccc2)cc1 | – | 0.943 µM (active) |
| C=CCc1cc(S(=O)(=O)c2ccc(O)c(CC=C)c2)ccc1O | – | 13.2 µM (active) |
| CCn1nc(C)c2c1C(=O)NCC(c1ccc(O)cc1)=N2 | inactive | – |

What follows are compounds tested against Peroxisome proliferator-activated receptor gamma (Homo sapiens) (UniProt P37231) (assay: NVS_NR_hPPARg: NovaScreen (NVS) Nuclear Receptor Binding Assay for human Peroxisome Proliferator-activated Receptor gamma (PPARg) (AID 2283370)).
Method in brief: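 Cell-free binding to extracted PPARg protein, read by fluorescence polarization 2 h after dosing; loss of signal relative to DMSO baseline marks displacement. Primary screen in duplicate at 25 uM, actives retested in concentration series.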

Chain of Peroxisome proliferator-activated receptor gamma (Homo sapiens) (P37231 whole entry, looked up): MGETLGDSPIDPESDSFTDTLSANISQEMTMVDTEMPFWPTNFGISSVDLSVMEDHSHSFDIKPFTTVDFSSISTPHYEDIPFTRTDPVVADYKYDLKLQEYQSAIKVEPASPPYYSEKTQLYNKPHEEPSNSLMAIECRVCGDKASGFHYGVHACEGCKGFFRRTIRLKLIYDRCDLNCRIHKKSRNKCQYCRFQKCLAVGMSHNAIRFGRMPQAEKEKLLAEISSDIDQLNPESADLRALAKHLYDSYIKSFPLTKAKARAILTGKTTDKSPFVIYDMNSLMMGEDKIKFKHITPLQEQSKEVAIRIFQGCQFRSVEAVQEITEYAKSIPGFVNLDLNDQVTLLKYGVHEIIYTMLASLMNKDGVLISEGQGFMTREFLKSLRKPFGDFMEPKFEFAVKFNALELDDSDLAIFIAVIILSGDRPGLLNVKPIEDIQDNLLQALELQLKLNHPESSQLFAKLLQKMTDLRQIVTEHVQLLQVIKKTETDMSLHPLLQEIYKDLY

| Compound | outcome | AC50 |
| --- | --- | --- |
| Cc1ncc([C@@H](CCCCCCc2ccc3c(n2)NCCC3)CC(=O)O)cn1 | inactive | – |
| COc1cc(C(C)C)c2c(c1)S(=O)(=O)N(COc1cc(=O)n3cccc(OCCN4CCCCC4)c3n1)C2=O | – | 6.25 µM (active) |
| CCCCCCCCCCCCCCCCOS(=O)(=O)O | – | 1.64 µM (active) |
| C=CCc1cc(S(=O)(=O)c2ccc(O)c(CC=C)c2)ccc1O | – | 0.621 µM (active) |
| OCc1ccccc1 | inactive | – |
| CCn1nc(C)c2c1C(=O)NCC(c1ccc(O)cc1)=N2 | inactive | – |
| C[C@@H](Oc1ccc(CNC(=O)c2cccnc2Oc2ccc3c(c2)OCO3)c(F)c1)C(=O)O | – | 13.6 µM (active) |

The compounds below were run against human Dopamine Transporter (DAT), SLC6A3 (gene 6531) (UniProt Q01959) (assay: NVS_TR_hDAT: NovaScreen (NVS) Transporter Assay for human Dopamine Transporter (DAT) (AID 2283374);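 further: activity means loss of bound radioligand signal relative to DMSO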).
Method in brief: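 Extracted human SLC6A3 protein incubated 1 h with radioligand and test chemical; bound fraction separated on filters and counted. Single 25 uM duplicate screen preceded concentration-response follow-up; positive and negative controls on every plate.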

Chain of human Dopamine Transporter (DAT), SLC6A3 (gene 6531) (Q01959 whole entry, looked up): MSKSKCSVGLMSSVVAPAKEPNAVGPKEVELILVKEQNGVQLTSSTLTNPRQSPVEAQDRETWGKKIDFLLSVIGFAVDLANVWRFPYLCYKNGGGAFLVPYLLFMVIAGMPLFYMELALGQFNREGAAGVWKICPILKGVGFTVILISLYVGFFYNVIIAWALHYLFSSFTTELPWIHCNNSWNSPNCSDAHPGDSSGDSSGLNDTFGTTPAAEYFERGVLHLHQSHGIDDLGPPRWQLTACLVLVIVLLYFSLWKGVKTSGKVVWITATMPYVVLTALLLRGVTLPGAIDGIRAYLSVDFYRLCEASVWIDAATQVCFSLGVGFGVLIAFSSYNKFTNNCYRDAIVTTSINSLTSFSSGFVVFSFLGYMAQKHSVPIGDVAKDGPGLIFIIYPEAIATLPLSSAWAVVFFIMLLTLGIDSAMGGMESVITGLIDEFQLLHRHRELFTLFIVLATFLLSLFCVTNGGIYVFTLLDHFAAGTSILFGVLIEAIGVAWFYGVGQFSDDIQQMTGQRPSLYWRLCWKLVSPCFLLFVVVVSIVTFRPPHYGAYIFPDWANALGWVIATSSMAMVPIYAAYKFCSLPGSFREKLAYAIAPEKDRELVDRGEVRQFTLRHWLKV

| Compound | AC50 | outcome |
| --- | --- | --- |
| CCN(CC)C(=S)SSC(=S)N(CC)CC | 10.4 µM (active) | – |
| COc1cc(C(C)C)c2c(c1)S(=O)(=O)N(COc1cc(=O)n3cccc(OCCN4CCCCC4)c3n1)C2=O | 2.87 µM (active) | – |
| c1ccc(C(O[C@@H]2CCCN(CCc3ccc4c(c3)OCO4)C2)c2ccccc2)cc1 | 0.063 µM (active) | – |
| C=CCc1cc(S(=O)(=O)c2ccc(O)c(CC=C)c2)ccc1O | 7.48 µM (active) | – |
| CCCCC(CC)C(=O)OCCOCCOCCOC(=O)C(CC)CCCC (stereo not given) | – | inactive |
| OCc1ccccc1 | – | inactive |
| OCCOCCOCCO | 6.63 µM (active) | – |
| CCn1nc(C)c2c1C(=O)NCC(c1ccc(O)cc1)=N2 | – | inactive |

The compounds below were run against human Norepinephrine Transporter (NET), SLC6A2 (gene 6530) (UniProt P23975) (assay: NVS_TR_hNET: NovaScreen (NVS) Transporter Assay for human Norepinephrine Transporter (NET) (AID 2283377);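 further: cell-free membrane protein extracted from CHO cells expressing human NET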;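 on AC50: displacement of radioligand from human NET seen as loss of scintillation signal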).
Method in brief: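 In this cell-free binding screen, chemicals at 25 uM (duplicate) compete with a radioligand for CHO-derived human NET over 1 hour, with filter-based radiodetection.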

Chain of human Norepinephrine Transporter (NET), SLC6A2 (gene 6530) (P23975 whole entry, looked up): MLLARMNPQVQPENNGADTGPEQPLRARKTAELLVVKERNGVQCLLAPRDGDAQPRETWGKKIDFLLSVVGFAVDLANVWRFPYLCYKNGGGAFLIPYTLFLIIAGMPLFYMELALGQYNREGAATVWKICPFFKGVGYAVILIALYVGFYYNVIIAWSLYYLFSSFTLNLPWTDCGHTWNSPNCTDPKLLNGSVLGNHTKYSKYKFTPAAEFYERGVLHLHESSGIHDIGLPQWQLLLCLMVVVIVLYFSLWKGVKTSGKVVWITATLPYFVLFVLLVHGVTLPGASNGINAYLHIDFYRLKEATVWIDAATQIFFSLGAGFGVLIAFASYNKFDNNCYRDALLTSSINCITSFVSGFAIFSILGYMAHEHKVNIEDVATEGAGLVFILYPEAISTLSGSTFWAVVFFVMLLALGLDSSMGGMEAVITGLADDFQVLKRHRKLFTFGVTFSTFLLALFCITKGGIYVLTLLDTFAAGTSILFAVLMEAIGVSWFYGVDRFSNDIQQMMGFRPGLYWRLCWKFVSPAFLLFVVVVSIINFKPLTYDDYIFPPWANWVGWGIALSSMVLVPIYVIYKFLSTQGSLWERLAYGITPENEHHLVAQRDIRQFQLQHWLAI

| Compound | AC50 | outcome |
| --- | --- | --- |
| CCN(CC)C(=S)SSC(=S)N(CC)CC | 0.344 µM (active) | – |
| COc1cc(C(C)C)c2c(c1)S(=O)(=O)N(COc1cc(=O)n3cccc(OCCN4CCCCC4)c3n1)C2=O | 4.47 µM (active) | – |
| c1ccc(C(O[C@@H]2CCCN(CCc3ccc4c(c3)OCO4)C2)c2ccccc2)cc1 | 4.2 µM (active) | – |
| CCCCCCCCCCCCCCCCOS(=O)(=O)O | 19.6 µM (active) | – |
| c1ccc2cc3ccccc3cc2c1 | 6.95 µM (active) | – |
| C=CCc1cc(S(=O)(=O)c2ccc(O)c(CC=C)c2)ccc1O | 6.96 µM (active) | – |
| CCCCC(CC)C(=O)OCCOCCOCCOC(=O)C(CC)CCCC (stereo not given) | – | inactive |
| OCCOCCOCCO | – | inactive |
